Data reported in PubChem BioAssay (Tox21).
Records with an inconclusive call do not appear. Calls of active or inactive are those of the source. Unless noted, calls follow the shape of the dose curve; as a rule, active = well fitted curve in the direction sought with a large enough effect in the repeat runs; inconclusive = weak or mixed curves; inactive = no such curve, though single readings can be large; an effect the other way counts as inactive or inconclusive.

Tests used:
[1] = qHTS assay for small molecule agonists of the p53 signaling pathway - cell viability (AID 651633; calls by dose curve;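 also: p53RE-bla HCT reporter cells with a stable beta-lactamase p53 reporter; series mostly up to about 83 µM; nearly all actives have a fitted effect of over 30% in size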)
Procedure, shortened: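 p53RE-bla cells were treated with compound for 16 hours at 37 C. Cytotoxicity was then measured as CellTiter-Glo luminescence after 30 min at room temperature.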

[2] = qHTS assay for small molecule disruptors of the mitochondrial membrane potential - cell viability (AID 720634; calls by dose curve;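 also: human HepG2 liver cancer cells; series mostly up to about 83 µM; nearly all actives have a fitted effect of over 20% in size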)
Procedure, shortened: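 ATP-based luminescent viability readout (CellTiter-Glo, 30 min, room temperature) in HepG2 cells multiplexed with the m-MPI membrane potential dye; compound exposure lasted 1 hr at 37 C.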

[3] = qHTS assay to test for compound auto fluorescence at 590 nm (red) in HepG2 cells (AID 720674)
Procedure, shortened: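 Fluorescence at 590 nm emission following 540 nm excitation was recorded from HepG2 wells one hour after compound transfer, with DMSO-only wells as vehicle and Rose Bengal sodium equivalency as the scale.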

[4] = qHTS assay to test for compound auto fluorescence at 535 nm (green) in HepG2 cells (AID 720675)
[5] = qHTS assay to test for compound auto fluorescence at 460 nm (blue) in HEK293 cells (AID 720678)
Procedure, shortened: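 Blue-channel (Ex/Em 405/460 nm) intensity measured in HEK293 cultures after overnight compound exposure at 37C; signal expressed relative to triamterene. Cells plated 2,000 per well in 10% dialyzed FBS medium and allowed 4-5 hr to attach.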

[6] = qHTS assay to test for compound auto fluorescence at 590 nm (red) in HEK293 cells (AID 720679)
Procedure, shortened: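 Red-channel autofluorescence (Ex/Em 540/590 nm; Rose Bengal sodium reference) was measured after overnight 37C, 5% CO2 exposure of attached HEK293 cells, 2,000 per well in medium with 10% dialyzed FBS.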

[7] = qHTS assay to test for compound auto fluorescence at 460 nm (blue) in HEK293 cell free culture (AID 720681)
Procedure, shortened: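 Compounds were added to cell-free DMEM with 10% FBS and fluorescence read directly. The blue channel used 405 nm excitation and 460 nm emission, with triamterene as the reference fluorophore.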

[8] = qHTS assay to test for compound auto fluorescence at 535 nm (green) in HEK293 cell free culture (AID 720682)
Procedure, shortened: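 Intrinsic compound fluorescence is measured in culture medium containing 10% FBS, with excitation at 485 nm and detection at 535 nm, referenced to fluorescein.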

[9] = qHTS assay to test for compound auto fluorescence at 590 nm (red) in HEK293 cell free culture (AID 720683)
Procedure, shortened: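 Cell-free wells of DMEM with 10% FBS received compound, and intrinsic fluorescence was read at excitation/emission 540/590 nm. Values expressed as equivalence to Rose Bengal sodium.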

[10] = qHTS assay to test for compound auto fluorescence at 590 nm (red) in HepG2 cell free culture (AID 720684)
Procedure, shortened: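 Rose Bengal sodium served as the reference for red signal. Test compounds were dispensed into serum-containing MEM (10% FBS) without cells, and plates were read at 540/590 nm.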

[11] = qHTS assay to test for compound auto fluorescence at 535 nm (green) in HepG2 cell free culture (AID 720686)
[12] = qHTS assay to test for compound auto fluorescence at 460 nm (blue) in HepG2 cells (AID 720687)
Procedure, shortened: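 HepG2 cells in MEM with 10% FBS, attached overnight at 37 C, were exposed to compound or DMSO for 1 hr at 37 C, 5% CO2. Blue fluorescence was read at 405/460 nm, with triamterene as reference fluorophore.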

[13] = qHTS assay to identify small molecule antagonists of the glucocorticoid receptor (GR) signaling pathway - cell viability counter screen (AID 720693); also: nearly all actives have a fitted effect of over 55% in size
[14] = qHTS assay to identify small molecule antagonists of the androgen receptor (AR) signaling pathway using the MDA cell line - cell viability counter screen (AID 743041; also: nearly all actives have a fitted effect of over 45% in size)
Procedure, shortened: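 Cytotoxicity counter screen: MDA-kb2 AR-luc cells, compound + R1881, 16 h, 37C, 0% CO2; CellTiter-Fluor added at 15.5 h, fluorescence read after 30 min.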

[15] = qHTS assay to identify small molecule antagonists of the estrogen receptor alpha (ER-alpha) signaling pathway using the BG1 cell line - cell viability counter screen (AID 743081);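 also: compound given together with 17beta-estradiol as the ER stimulus; series mostly up to about 70 µM; nearly all actives have a fitted effect of over 45% in size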
Aromatase (Homo sapiens) = Aromatase (Homo sapiens) (UniProt P11511); test: qHTS assay to identify aromatase inhibitors (AID 743083); also: series mostly up to about 70 µM; nearly all actives have a fitted effect of over 55% in size
[16] = qHTS assay to identify aromatase inhibitors - cell viability counter screen (AID 743084);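 also: cells stimulated with testosterone during compound exposure; nearly all actives have a fitted effect of over 55% in size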
[17] = target: Aryl hydrocarbon receptor (Homo sapiens) (UniProt P35869); test: qHTS assay to identify small molecule that activate the aryl hydrocarbon receptor (AhR) signaling pathway (AID 743085);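 also: HG2L7.5c1 human HepG2 liver cells with stably integrated DRE-driven firefly reporter; series mostly up to about 70 µM; nearly all actives have a fitted effect of over 15% in size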
Procedure, shortened: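 Reporter assay in engineered HepG2 line HG2L7.5c1, whose plasmid carries twenty dioxin responsive elements upstream of firefly luciferase. Treatment lasted 24 h at 37C; ONE-Glo luminescence gauged induction.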

[18] = qHTS assay to identify small molecule that activate the aryl hydrocarbon receptor (AhR) signaling pathway - cell viability counter screen (AID 743086);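 also: HepG2 liver cells carrying the AhR DRE luciferase reporter; series mostly up to about 70 µM; nearly all actives have a fitted effect of over 45% in size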
Procedure, shortened: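 HepG2-AhR-luc (HG2L7.5c1) cells, 4000/well, treated 24 h at 37 C with compound; viability measured as CellTiter-Fluor fluorescence after 30 min in the same wells as the luciferase read.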

[19] = qHTS assay to identify small molecule phospholipidosis (PLD) inducers (AID 1259344; active = well fitted curve in the direction sought with a large enough effect; an effect the other way counts as inactive or inconclusive)
Procedure, shortened: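 Read-out is LipidTOX Red fluorescence (ex 595/em 615) imaged in HepG2 cells after 24 h compound exposure at 37 C, with Hoechst nuclear counterstain (ex 352/em 461) allowing per-cell normalisation.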

Measured: Potency

Aryl hydrocarbon receptor (Homo sapiens), sequence (P35869 whole entry, looked up): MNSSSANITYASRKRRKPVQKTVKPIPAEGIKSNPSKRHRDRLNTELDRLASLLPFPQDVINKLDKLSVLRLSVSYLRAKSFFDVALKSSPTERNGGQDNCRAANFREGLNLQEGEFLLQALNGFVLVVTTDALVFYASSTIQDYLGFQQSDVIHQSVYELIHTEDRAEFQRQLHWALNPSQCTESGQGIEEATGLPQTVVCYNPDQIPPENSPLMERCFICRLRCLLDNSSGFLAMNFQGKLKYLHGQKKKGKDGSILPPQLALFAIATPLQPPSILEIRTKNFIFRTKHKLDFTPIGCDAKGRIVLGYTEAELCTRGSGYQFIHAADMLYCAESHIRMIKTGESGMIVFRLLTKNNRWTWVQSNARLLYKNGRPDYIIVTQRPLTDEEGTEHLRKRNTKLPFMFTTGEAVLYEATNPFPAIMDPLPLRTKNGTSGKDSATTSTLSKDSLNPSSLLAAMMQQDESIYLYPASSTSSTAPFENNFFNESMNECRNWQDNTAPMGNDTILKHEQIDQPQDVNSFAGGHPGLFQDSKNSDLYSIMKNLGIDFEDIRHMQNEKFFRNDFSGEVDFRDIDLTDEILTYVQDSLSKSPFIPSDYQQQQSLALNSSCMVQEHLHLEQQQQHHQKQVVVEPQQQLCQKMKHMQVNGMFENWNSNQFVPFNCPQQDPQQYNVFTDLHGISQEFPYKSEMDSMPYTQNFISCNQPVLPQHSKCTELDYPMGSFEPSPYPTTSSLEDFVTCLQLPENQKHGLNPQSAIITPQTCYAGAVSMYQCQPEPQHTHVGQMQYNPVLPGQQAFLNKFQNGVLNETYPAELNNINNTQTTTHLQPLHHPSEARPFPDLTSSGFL
Aromatase (Homo sapiens), sequence (P11511 whole entry, looked up): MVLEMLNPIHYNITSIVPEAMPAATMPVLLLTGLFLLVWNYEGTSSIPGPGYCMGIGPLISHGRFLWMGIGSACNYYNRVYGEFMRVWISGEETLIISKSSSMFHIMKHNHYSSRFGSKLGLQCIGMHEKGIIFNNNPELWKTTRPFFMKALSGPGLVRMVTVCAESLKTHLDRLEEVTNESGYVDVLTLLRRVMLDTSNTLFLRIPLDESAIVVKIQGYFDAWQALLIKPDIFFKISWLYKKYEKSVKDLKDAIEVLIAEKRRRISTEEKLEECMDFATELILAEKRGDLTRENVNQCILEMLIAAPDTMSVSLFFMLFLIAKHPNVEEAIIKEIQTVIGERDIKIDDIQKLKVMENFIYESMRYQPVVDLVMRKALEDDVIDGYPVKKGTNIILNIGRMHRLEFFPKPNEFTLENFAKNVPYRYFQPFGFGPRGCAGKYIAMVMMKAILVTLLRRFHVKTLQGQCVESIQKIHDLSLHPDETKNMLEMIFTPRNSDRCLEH

C[N+]1(C)[C@@H]2CC[C@H]1CC(OC(=O)c1c[nH]c3ccccc13)C2 (stereo partly specified)
inactive: all assays above

O=C(C[C@@H]1NCCC[C@H]1O)Cn1cnc2cc(Br)c(Cl)cc2c1=O
not listed: [17]
inactive: all other assays above

C/C(=C\c1csc(C)n1)[C@@H]1C[C@@H]2O[C@]2(C)CCC[C@H](C)[C@H](O)[C@@H](C)C(=O)C(C)(C)[C@@H](O)CC(=O)O1
inactive: all assays above

CCN1C[C@]2(COC)[C@H](O)C[C@H](OC)[C@@]34[C@@H]5C[C@@]6(O)[C@H](OC(=O)c7ccccc7)[C@@H]5[C@@](OC(C)=O)([C@@H]([C@H](OC)[C@H]23)[C@@H]14)[C@@H](O)[C@@H]6OC
inactive: all assays above

CC(C)CCC(=O)O[C@H]1CC[C@H]2[C@@H]3CCC4=CC(=O)CC[C@]4(C)[C@H]3CC[C@]12C
not listed: [1] | [13]
inactive: all other assays above

CC(N)Cc1ccc(O)cc1 (stereo unspecified)
inactive: all assays above

CCCC(=O)OC(C(Cl)(Cl)Cl)P(=O)(OC)OC (stereo unspecified)
not listed: [17]
inactive: all other assays above

CCCC(C)(COC(N)=O)COC(=O)NC1CC1 (stereo unspecified)
inactive: all assays above

CC(=O)OCC(=O)[C@H]1CC[C@H]2[C@@H]3CC[C@H]4C[C@H](O)CC[C@]4(C)[C@H]3C(=O)C[C@]12C
inactive: all assays above
